Drawing on ChEMBL document CHEMBL4513216, “Probing the Open Global Health Chemical Diversity Library for Multistage-Active Starting Points for Next-Generation Antimalarials” (ACS Infect Dis, 2020), this text covers INHIBITION for 64 molecules.

The whole screen tested about 65,000 compounds, of which about 2,100 (3.2%) showed an effect of 50% or more. The median lay at about -52%. Shown is part of a subset that was picked to be rich in strong results.

The subject of this assay is Plasmodium falciparum. Description: Screen against P. falciparum Asexual Blood Stage (ABS), at 5uM. It is filed as functional, Dd2. The following applies: tested at 5 uM.
For `Cc1cc(C)c2cc(CNCc3ccco3)c3nn(C)c(=O)n3c2c1`, the INHIBITION is reported as 75.5%. Regarding `COc1cc(N2CC[C@@H]3[C@@H](CC2)OCCN3CC2CC2)ncn1`, the INHIBITION is on record as -53.8%. Take `Cn1ccc2c(C(=O)NC3CN4CCC3CC4)cccc21` (centres undefined): the INHIBITION amounted to 3.44%. As for `CN1CC(c2ccccc2)CC2(CCN(Cc3ncc[nH]3)CC2)C1` (centres undefined), the figure is 82.5%; as for `Cn1cc(CN2C[C@H]3CCC[C@@]3(COc3ccccn3)C2)cn1`, 66.1%; as for `C[C@@H]1C[C@@H]2CCN(Cc3ccccn3)C[C@H]2O1`, -25.2%.

As to `Cc1cc(C)c2cc(CNC3CCCCC3)c3nn(C)c(=O)n3c2c1`, the INHIBITION was found to be 79.7%. With `O[C@@]1(c2ccccn2)CC[C@H]2CN(Cc3ccccn3)C[C@H]21`, the INHIBITION is given as -89.9%. Take `CC(C)N1CCC2(CC1)C(=O)N(c1cccnc1)c1ccc(F)cc12`: the INHIBITION is given as 65.4%. Under `O=C1CC2(CCN(Cc3cccnc3)C2)CN1c1cccc(F)c1` (centres undefined) stands -34.7%; under `CN(C)c1ncc2c(c1C(=O)O)CCN(Cc1ccco1)C2`, -111%. Regarding `Oc1ccc(Cl)cc1CNCc1ccccc1Cl`, the INHIBITION is on record as 76.4%. On to `CCOc1c(Br)cc(C2c3c(n[nH]c3C)N=C3COC(=O)C32)cc1OC` (centres undefined), for which the INHIBITION came out at 81.1%.

Take `CCn1ccnc1CN(C)C1CCCN(CCCc2ccccc2)C1` (centres undefined): the INHIBITION is recorded as 86.8%. As for `O=C(C1CCOCC1)N1C[C@@H]2CC[C@H]1CN(Cc1ccncc1)C2`, the figure is -111%; as for `Cc1ccc(C(=O)N2CC[C@H]3[C@H]2CCN3CC2CCOCC2)cn1`, -131%. Turning to `CCN1C[C@H]2[C@@H](C1)N(c1ncc(F)cn1)CC[C@H]2OC`, the INHIBITION is 35.7%. As for `COCC1CC2(CCN(Cc3ccccn3)CC2)CN1C(C)C` (centres undefined), the figure is 9.58%.

Consider `CO[C@H]1CCN(c2ncc(F)cn2)[C@@H]2CN(Cc3ccco3)C[C@H]12`, for which the INHIBITION was 63.7%.

For the molecule `Cc1cnn(CCNCc2csc(-c3ncccn3)n2)c1`, the INHIBITION was 71.5%. Under `CCOC(=O)[C@@H]1[C@@H](c2ccccc2)CN2CCN(C(=O)C3CC3)C[C@H]12` stands -91.7%; under `CCC1CCCCN1CCc1ccncc1` (centres undefined), -81.4%. As for `CC(C)c1ncc(Cl)c(C(=O)N2CCCN3CCCC3C2)n1` (centres undefined), the figure is -79%. As for `CO[C@H]1CCN(S(=O)(=O)c2cccnc2)[C@@H]2CN(CC3CC3)C[C@H]12`, the figure is 31%; as for `COc1ncccc1CN1CC[C@H]2O[C@@H](c3nnc(C)o3)CC[C@H]21`, -71.9%. For the molecule `Cc1cccc(CN2CC[C@H]3C[C@@H](C)O[C@@H]3C2)n1`, the INHIBITION was -46.7%. For the molecule `COC[C@H]1CC[C@@H]2[C@@H](CCN2Cc2ccccn2)O1`, the INHIBITION is listed as -7.67%.

In the case of `c1ccc(NC[C@@H]2CCC[C@@H]3CN(Cc4cccnc4)C[C@@H]32)nc1`, the INHIBITION is reported as 75%. Consider `CNC(=O)[C@H]1C[C@@H]2CN(Cc3cccnc3OC)C[C@@H]2N1C(C)=O`, for which the INHIBITION is recorded as 38.2%. Take `CCOC(C)c1noc(CN(C)C(=O)C2C(C)(C)C2(C)C)n1` (centres undefined): the INHIBITION is given as -124%. As to `COCCN1CCN(c2ccc(C)nn2)Cc2ccc(C)nc21`, the INHIBITION is given as -54.8%. As for `O=C(NC1CCC1)[C@@H]1C[C@@H]2CCN(Cc3ccncc3)C[C@H]2O1`, the figure is -70.1%. As for `c1cc(NC2CC3(CCN(Cc4cscn4)C3)C2)ncn1` (centres undefined), the figure is -13.3%; as for `c1ccc(NC[C@@H]2CCC[C@@H]3CN(Cc4cc[nH]n4)C[C@@H]32)nc1`, -29.8%. As for `Cc1nc(CN2CCCCC2Cn2cccn2)nc2ccccc12` (centres undefined), the figure is 70.4%; as for `Cc1cnn(CC2CCCN2Cc2cn3ccsc3n2)c1` (centres undefined), 81.3%.

For `Cc1ccnc(CC(C)N(C)Cc2ccc3c(c2)OCCO3)c1` (centres undefined), the INHIBITION was -56.5%.

For `COc1cccc2c(=O)n(C3CCNCC3)cnc12`, the INHIBITION is -104%. As for `COc1ncnc(N)c1CNCCc1ccccc1`, the figure is -136%; as for `CN(C)C(=O)C1CCC2(CCNCC2)C1` (centres undefined), -63%. As for `CN1CCN(C(=O)Cc2csc(-c3ccsc3)n2)C(c2ccccc2)C1` (centres undefined), the figure is -7.38%; as for `Cc1c(CN2CCCC(C(=O)c3ccccc3)C2)cc(C#N)n1C` (centres undefined), 44.6%. In the case of `CC(C)CN1C(=O)CO[C@@H]2CNC[C@H]21`, the INHIBITION is recorded as -4.26%. Consider `O=C1[C@@H]2CN(Cc3ccccn3)C[C@H]2CCN1c1cncnc1`, for which the INHIBITION is given as -99.9%.

For the molecule `c1cncc(CN2C[C@H]3CCC[C@@H](CNc4cnccn4)[C@H]3C2)c1`, the INHIBITION came out at -3.45%. On to `Cn1cc(CN2C[C@H]3CCC[C@@]3(COc3cccnc3)C2)cn1`, for which the INHIBITION is on record as 17.2%.

On to `c1ccc(CN2CC[C@H]3CO[C@H](CNc4ncccn4)[C@H]3C2)nc1`, for which the INHIBITION came out at -30.4%.

For the molecule `COCCNC(=O)[C@H]1C[C@@H]2CCN(Cc3ccncc3)C[C@H]2O1`, the INHIBITION came out at -49.6%. Under `CCC1CCCN(Cc2nc(N)c3ccccc3n2)C1` (centres undefined) stands 74%. For `Cc1ccc(C(=O)N[C@H]2CN(CCO)C[C@@H]2C2CC2)cc1Cl`, the INHIBITION was found to be 52.2%. With `c1cc(CN2CCO[C@@H]3CNC[C@@H]32)co1`, the INHIBITION turned out to be -38.2%. Under `c1ccc(NC[C@@H]2CCC[C@@H]3CN(Cc4csnn4)C[C@@H]32)nc1` stands 62%; under `O=C(c1cccnc1)N1CCN2C[C@H](Oc3cncnc3)C[C@H]2C1`, -64.5%; under `CCn1ccnc1CN1CCCN(C(=O)Cc2ccccc2C)CC1`, -41.3%. For `CN(C)CCN(C)C(=O)Cc1ccc2c(c1)OCCO2`, the INHIBITION is on record as -12.9%. As to `CCn1ccnc1CN1CCCN(C(=O)Cc2ccc(F)cc2)CC1`, the INHIBITION amounted to -4.98%. As for `CC(C)OCCNC1(c2ccc(F)cc2)CCOCC1`, the figure is 34.8%; as for `Cc1cc(CC(C)NC2CCSCC2)[nH]n1` (centres undefined), -36.2%. As for `CC(C)n1[nH]c(=O)c2c1NC(=O)CSC2c1ccc(OCC(N)=O)cc1` (centres undefined), the figure is -43.5%. `c1ccc(CN2C[C@@H]3COC[C@]3(COCC3CCOCC3)C2)nc1`: the INHIBITION is on record as -61.3%. On to `CC(C)n1ncc2c1NC(=O)CC21C(=O)Nc2c(Cl)ccc(Cl)c21` (centres undefined), for which the INHIBITION is 83.5%. Turning to `Clc1cncc(N2CCN(Cc3ccon3)CC2)n1`, the INHIBITION was -51.3%.

Consider `c1cncc(OC[C@@]23CCC[C@@H]2CN(CC2CCOCC2)C3)c1`, for which the INHIBITION is on record as 39%. Turning to `COc1ccc(CCNCc2ccco2)cc1OC`, the INHIBITION is 5.79%.
